# Screening data: PubChem, National Center for Advancing Translational Sciences (NCATS)
# Sampled rows, rich in hits. Any-hit rate of the full collection: about 12%.
# L3MBTL1 block: qHTS Assay for the Inhibitors of L3MBTL1; AlphaScreen L3MBTL1–H3K9me1 peptide binding; Potency, µM (highest dose often 57.1 µM), inactives show at the top dose activity, negative = inhibition, actives largely listed as inhibitors; 230,000 compounds, 0.66% hits; AID 485360, 2010; also: % is scaled to controls: 0 for no effect and ±100 for the full control effect; nearly all actives have a fitted effect of over 60% in size
#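 First, the protein-peptide complex forms for 30 min at room temperature (L3MBTL1 50 nM, biotinylated H3K9me1 peptide 75 nM). Next, compounds are pin-transferred and incubated 30 min. Finally, AlphaScreen beads are added and read after 30 min.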
# Sfp inh: qHTS Assay for Inhibitors of Bacillus subtilis Sfp phosphopantetheinyl transferase (PPTase). 4'-phosphopantetheinyl transferase ffp (Bacillus subtilis), Q9F4F7. Biochemical Sfp PPTase activity, qHTS. Potency, µM, for the others: largest response in the series, negative = inhibition, most hits filed as inhibitors. 310,000 compounds, 3.5% hits;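 also: the enzyme is Sfp with the accession as filed and its product quenches rhodamine fluorescence; 0% = enzyme reaction without inhibitor and -100% = no enzyme wells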
#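 Compounds were incubated with enzyme (final 15 nM) for 15 min at room temperature before substrate addition started the reaction. Fluorescence at 525 nm excitation, 598 nm emission was recorded immediately and after 30 minutes.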
# JMJD2A Tudor: qHTS Assay for Inhibitors of JMJD2A-Tudor Domain | Lysine-specific demethylase 4A (Homo sapiens), O75164 | AlphaScreen JMJD2A-Tudor / H3K4me3 peptide binding | Potency, µM (doses to about 114 µM), without a hit: at the top dose activity change, negative = inhibition, most hits filed as inhibitors | 390,000 compounds, 4.4% hits; also: % is scaled to controls: 0 for no effect and ±100 for the full control effect; nearly all actives have a fitted effect of over 50% in size
# HP1b chromo inh: HTS for Inhibitors of HP1-beta Chromodomain Interactions with Methylated Histone Tails. Chromobox protein homolog 1 (Homo sapiens), P83916. AlphaScreen HP1-beta / biotin-H3K9me3 peptide binding. Potency, µM (top dose mostly 114 µM), inactives show top-dose activity change, negative = inhibition, most hits filed as inhibitors. 390,000 compounds, 0.56% hits; also: nearly all actives have a fitted effect of over 70% in size
# Target sequence (P83916 whole entry, looked up): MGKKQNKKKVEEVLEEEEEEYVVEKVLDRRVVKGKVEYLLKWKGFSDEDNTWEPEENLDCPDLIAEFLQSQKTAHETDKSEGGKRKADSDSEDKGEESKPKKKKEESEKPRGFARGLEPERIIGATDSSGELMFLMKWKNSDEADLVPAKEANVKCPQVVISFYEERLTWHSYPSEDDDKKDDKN
#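 AlphaScreen: HP1-beta (50 nM) preformed 30 min with biotin-H3(1-18)K9me3 peptide (50 nM) in PBS pH 7.4, 0.01% Tween-20. Compound added for 30 min at RT, then streptavidin donor/nickel chelate acceptor beads (10 ug/mL) for 30 min.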
# G9a block: qHTS Assay for Inhibitors of Histone Lysine Methyltransferase G9a. Histone-lysine N-methyltransferase EHMT2 (Homo sapiens), Q96KQ7. G9a H3K9 monomethylation, AlphaScreen, 2 h. Potency, µM (highest dose often 102 µM), for inactives: top-dose activity, negative = inhibition, actives largely listed as inhibitors. 350,000 compounds, 8.8% hits. AID 504332, 2011; also: % is scaled to controls: 0 for no effect and ±100 for the full control effect; nearly all actives have a fitted effect of over 75% in size
# Target sequence (Q96KQ7 913-1193 limits assumed): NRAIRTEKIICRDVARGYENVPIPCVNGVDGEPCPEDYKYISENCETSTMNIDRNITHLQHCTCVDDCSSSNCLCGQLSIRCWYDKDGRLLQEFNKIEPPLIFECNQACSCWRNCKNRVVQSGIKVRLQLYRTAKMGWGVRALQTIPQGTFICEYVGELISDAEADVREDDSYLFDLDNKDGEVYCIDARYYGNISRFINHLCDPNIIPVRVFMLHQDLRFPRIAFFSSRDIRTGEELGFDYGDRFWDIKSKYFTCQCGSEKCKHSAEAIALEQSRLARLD
#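 Methyltransferase reactions run at room temperature for 2 h (20 nM enzyme, 500 nM biotin-H3K9 peptide, 20 uM SAM) after a 15 min compound preincubation; product detected by AlphaScreen beads and anti-H3K9me1 antibody.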
# BAZ2B block: qHTS Assay for Inhibitors of BAZ2B. AlphaScreen BAZ2B-H3K14Ac peptide displacement. Potency, µM (highest dose often 114 µM), inactives show at the top dose activity change, negative = inhibition, usual class: inhibitors. 360,000 compounds, 4.4% hits; also: % is scaled to controls: 0 for no effect and ±100 for the full control effect; nearly all actives have a fitted effect of over 60% in size
#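 AlphaScreen luminescence quantifies BAZ2B engagement of H3K14Ac peptide; the protein and biotinylated peptide are both at 50 nM final, buffer PBS pH 7.4 with 0.01% Tween-20, all steps at room temperature.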
# * = called active by the depositor; ? = inconclusive; . = not tested or not shown; [ ] = dose if it differs, or a comment. Calls follow the shape of the dose curve; as a rule, active = well fitted curve in the direction sought with a large enough effect; inconclusive = small, poorly fitted or top-dose-only effect, or another doubt; inactive = no such curve, though single readings can be large; an effect the other way counts as inactive or inconclusive. Potency is read from the fitted curve at half-maximal effect.
SMILES,L3MBTL1 block,Sfp inh,JMJD2A Tudor,HP1b chromo inh,G9a block,BAZ2B block
CC(C)(C)C(=O)/C=c1\s/c(=C\c2ccc(-c3ccc([N+](=O)[O-])cc3)o2)c(=O)n1CC(=O)NC(N)=O,-23%,?,-8%,12%,45µM*,?
CC(=O)Nc1ccc(S(=O)(=O)/N=C2/NC(=O)/C(=C\c3ccco3)S2)cc1,.,0%,-18%[11.4 µM],19%,22µM*,?
COc1ccccc1/C=C/C(=O)Nc1cccc(S(=O)(=O)N2CCOCC2)c1,-5%,.,-17%,28%,-8%[2.33 µM],-4%
COc1cc(/C=C/c2cc[n+](C)cc2)ccc1OCC(=O)Nc1ccccc1,.,15%,-9%,14%,13µM*,-21%
Cc1cc(C)c(NC(=O)c2sc3nc(C)cc(C)c3c2NC(=O)c2ccccc2)c(C)c1,.,.,-10%,14%,-5%[59 µM],-4%
CC(Nc1ccccc1)c1ccncc1 (stereo unspecified),2%,24%,-6%,64%,8%,-22%
O=[N+]([O-])c1ccc(S(=O)(=O)Nc2ccc3c(c2)OCCO3)cc1,-4%,?,?,-4%,40µM*,?
CC1CCCN(C(=O)c2ccc(NC(=O)CC3SC(N4CCCC4)=NC3=O)cc2)C1 (stereo unspecified),0%,.,-16%,15%,-5%,5%
O=C(CSc1nccn1-c1ccccc1)NO,16%,4%,-5%[11.4 µM],-4%,4%,?
COc1ccc(-c2noc(CC(=O)Nc3ccc(Br)cc3C)n2)cc1,.,.,-9%,38%,0%[59 µM],-27%
COc1ccc(Cn2c(=O)c3oc4ccccc4c3n(Cc3ccc(F)cc3)c2=O)cc1,.,.,3%,38%,3%[59 µM],-21%
CCCSC1=NC2(CCN(C(=O)NC3CCCCC3)CC2)N=C1c1ccc(OC)cc1,.,.,-12%,28%,?,5%[57.1 µM]
O=[N+]([O-])c1ccc(Cl)c(/C=N/N2CCN(Cc3ccccc3Cl)CC2)c1,-8%,5%,?,?,45µM*,25µM*
CCOC(=O)c1ccc(S(=O)(=O)Nc2nc3cc(S(=O)(=O)NC4=NCCCCC4)ccc3s2)cc1,-7%,28µM*,89µM*,-22%,3.5µM*,.
CC(=O)Nc1ccc(Nc2c([N+](=O)[O-])c(=O)n(-c3ccccc3)c3ccccc23)cc1,5%,-10%,-23%,31%,.,-14%
CC(C)(C)c1ccc(OCCNC(=O)c2ncn[nH]2)cc1,.,6%,5%,34%,-5%,11µM*
CS(=O)(=O)NC(=O)CCC/C=C\C[C@H]1C(=O)C[C@@H](O)[C@@H]1/C=C/[C@@H](O)COc1ccccc1,.,-18%,.,.,.,.
O=C(Nc1ccc(N2CCOCC2)c(Cl)c1)c1cccc(-n2cnnc2)c1,.,8%,-11%,17%,21%,-5%
C#CCOCCOCCOCCNc1nc(N2CCN(C(=O)C(Cc3cc4ccccc4[nH]3)n3cc(C(N)Cc4ccc(O)cc4)nn3)CC2)nc(N2CCN(C(=O)C(Cc3cc4ccccc4[nH]3)n3cc(C(N)Cc4ccc(O)cc4)nn3)CC2)n1 (stereo unspecified),?,?,8.9µM*,-36%,-28%[12.7 µM],11µM*
NC(=O)c1c(NC(NC(=O)c2ccco2)C(=O)c2ccc(Cl)cc2)sc2c1CCCC2 (stereo unspecified),.,56µM*,?,-10%,25µM*,?
CCOc1ccc(C(=O)NCC(c2ccco2)S(=O)(=O)c2cccs2)cc1 (stereo unspecified),.,.,-12%,15%,-3%[59 µM],-8%
COc1ccc(N2CCN(CC(=O)Nc3nc(C)cs3)CC2)cc1,-2%,-27%,5.6µM*,40µM*,3.5µM*,11µM*
COC(=O)CSc1nc(N)c2c3c(sc2n1)C(c1ccccc1)SC(c1ccccc1)C3 (stereo unspecified),3%,40µM*,7%,48%,?,7%
Cc1nn(-c2ncc(C(F)(F)F)cc2Cl)c(=O)n1-c1c(F)cccc1F,26%,16%,-11%,29%,79µM*,-17%
COCCNC(=O)Cn1c(-c2cccs2)cc2cc(Cl)ccc21,.,.,-11%,24%,-19%[59 µM],-12%
O=C(COC(=O)[C@@H]1CC(O)CN1S(=O)(=O)c1ccc2c(c1)OCCO2)Nc1ccccc1F (stereo partly specified),-9%,3%,2%,30%,19%,1%
CCCS(=O)(=O)c1ncc(Cl)c(C(=O)N2CCN(c3ccc(OC)cc3)CC2)n1,.,.,-16%,36%,11µM*,-3%
